KAT2A inh: inhibitors of human GCN5L2 histone acetyltransferase. Q92830. GCN5L2 HAT assay, ThioGlo1 CoA-SH fluorescence. Potency, µM (series often up to 58.9 µM), actives largely listed as inhibitors. hit rate 0.21% among 390,000. AID 504327
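Enzyme at 20nM final was mixed with library compounds for 15 min at room temperature. Peptide H3(1-25) at 75uM, acetyl-CoA at 70uM and ThioGlo1 at 50uM were then added. Plates were read immediately and after 20 min (Ex340nm/Em540nm).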
RECQ1 inh: blocks DNA unwinding by human RECQ1. RECQ1 DNA unwinding, red fluorescence kinetic read. hit rate 0.54% among 240,000. AID 2549. P46063. Potency, µM (doses to about 57.3 µM), most hits filed as inhibitors; further: nearly all actives have a fitted effect of over 30% in size
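RECQ1T1 50 nM; forked duplex (20 bp + 30-nt ss tails) 200 nM, ATP 2 mM final; pH 8.0, 2 mM MgCl2, 2.5 ug/ml poly(dI-dC); 15 min compound preincubation; discontinuous kinetic read over 2 h at RT.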
APE1 inh: inhibitors of human APE1 endonuclease. AID 2517. P27695. recombinant APE1, TAMRA/BHQ-2 abasic DNA cleavage fluorescence. Potency, µM (top dose mostly 65.8 µM), actives largely listed as inhibitors. hit rate 0.35% among 350,000; further: nearly all actives have a fitted effect of over 55% in size
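Step 1: APE1 (0.75 nM) with compound, 15 min RT. Step 2: add 50 nM fluorophore/quencher THF duplex. Step 3: three fluorescence reads 60 s apart (525/598 nm); read 3 minus read 1 = reaction progress.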
BLM helicase inh: blocks DNA unwinding by human BLM helicase | P54132 | recombinant BLM DNA unwinding, fluorescence dequenching | Potency, µM (highest dose often 56.1 µM), hits mostly inhibitors | hit rate 0.2% among 350,000 | AID 2528; further: nearly all actives have a fitted effect of over 35% in size
FEN1 inhibitor: blocks human flap endonuclease 1; P39748; Recombinant FEN1 flap cleavage, fluorescence, 15 min; Potency, µM (doses to about 114 µM), usual class: inhibitors; hit rate 0.35% among 390,000; AID 588795; further: nearly all actives have a fitted effect of over 65% in size
Target sequence (P39748 whole entry, looked up): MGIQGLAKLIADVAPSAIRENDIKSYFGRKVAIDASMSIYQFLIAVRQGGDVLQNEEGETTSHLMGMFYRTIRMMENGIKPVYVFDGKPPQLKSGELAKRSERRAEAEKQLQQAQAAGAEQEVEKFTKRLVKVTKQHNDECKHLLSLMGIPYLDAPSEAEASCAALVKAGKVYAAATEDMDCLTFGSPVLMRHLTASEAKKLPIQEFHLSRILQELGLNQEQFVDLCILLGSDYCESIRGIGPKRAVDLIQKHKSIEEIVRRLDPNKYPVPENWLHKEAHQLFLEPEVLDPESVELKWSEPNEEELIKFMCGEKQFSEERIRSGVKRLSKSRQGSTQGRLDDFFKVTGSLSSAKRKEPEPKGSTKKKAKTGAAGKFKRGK
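Reaction started by adding substrate (50 nM final) to 10 nM enzyme after 15 min room-temperature compound preincubation. Reads at 0 and 15 min, with data normalized and fitted to a four-parameter Hill equation.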
PI5P4K alpha inh: inhibitors of human PI5P4K alpha; max response, %; hit rate 1.2% among 330,000; PI5P4Kalpha enzyme, ADP-Glo luminescence, 60 min; active compounds read low; P48426; AID 652105; active means max response of -50% or lower; inconclusive means between -30% and -50%; inactive means -30% or higher; further: value at the top dose of about 77 µM
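Human PI5P4Kalpha with substrate in 0.038 M HEPES pH 7.4, 0.28 mM EGTA, 0.1% CHAPS, 5% DMSO; reaction started with 5 microM ATP (final), 60 min at room temperature. ADP formed read by ADP-Glo luminescence.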
Large screens that a line does not name were inactive. Most compounds without a hit are left out; they make up all but 1.5% or so of the library. Unless noted, the call rests on the fitted dose curve; in most records, active means well fitted curve in the direction sought with a large enough effect; inconclusive means small, poorly fitted or top-dose-only effect, or another doubt; inactive means no such curve, though single readings can be large; an effect the other way counts as inactive or inconclusive.

CCC(C)C(N)C1=NC(C(=O)N[C@@H](CC(C)C)C(=O)N[C@H](CCC(=O)[O-])C(=O)N[C@H](C(=O)N[C@H]2CCCCNC(=O)[C@H](CC(N)=O)NC(=O)[C@@H](CC(=O)[O-])NC(=O)[C@H](Cc3cnc[nH]3)NC(=O)[C@@H](Cc3ccccc3)NC(=O)[C@H]([C@@H](C)CC)NC(=O)[C@@H](CCCN)NC2=O)[C@@H](C)CC)CS1.[Zn+2] (stereo partly drawn)	FEN1 inhibitor 8.9µM (no result: KAT2A inh, RECQ1 inh, APE1 inh, BLM helicase inh)
O=C(C[n+]1cccc2cc(Cl)ccc21)c1cccc([N+](=O)[O-])c1	none (no result: KAT2A inh, RECQ1 inh, APE1 inh, BLM helicase inh, PI5P4K alpha inh)
CN(C)c1ccc(C2CCc3ccccc3N2C(=O)c2ccccc2)cc1 (stereo not drawn)	none (no result: KAT2A inh, RECQ1 inh, APE1 inh, BLM helicase inh, PI5P4K alpha inh)
C/C(=N\NC(=O)c1cccc(N/N=C(\C)c2ccco2)c1)c1ccco1	PI5P4K alpha inh -86
Cc1cccc2sc(NNC(=O)c3cc(=O)c4ccccc4o3)nc12	PI5P4K alpha inh -52
CC(C)C[C@@H](CNCC(=O)[C@H](Cc1c[nH]c2ccccc12)NC(=O)c1[nH]cnc1C(=O)N[C@@H](C)CN)NC(=O)c1nc[nH]c1C(=O)N[C@@H](CC(=O)O)C(=O)O	PI5P4K alpha inh -62 (no result: KAT2A inh, RECQ1 inh, APE1 inh, BLM helicase inh)
CN(C)/C=C/c1[nH]c(=O)[nH]c(=O)c1[N+](=O)[O-]	PI5P4K alpha inh -80
CSc1nnc(-c2ccccc2)c(-c2ccccc2)n1	none
CSCc1c(C(=O)OCC(=O)c2ccc[nH]2)oc2ccccc12	PI5P4K alpha inh -76 (no result: RECQ1 inh, BLM helicase inh)
CCOC1=C2[C@H](c3ccccc3)N(S(=O)(=O)c3ccc(C)cc3)C(C(C)(C)C)[C@H]2C(C#N)(C#N)C(C#N)(C#N)C1 (stereo partly drawn)	PI5P4K alpha inh -50 (no result: KAT2A inh, RECQ1 inh, APE1 inh, BLM helicase inh, FEN1 inhibitor)
COC(=O)c1cc(C)nc2c1C(=O)C(=O)C=C2N1CCOCC1	BLM helicase inh 8.9µM (no result: RECQ1 inh)
COCCCNC(=O)c1ccc([N+](=O)[O-])cc1	none
O=C(Nc1ccc2c(c1)CCC2)c1cnn2c1NC(=C1CC1)C=C2C(F)F	none (no result: KAT2A inh, RECQ1 inh, APE1 inh, BLM helicase inh, PI5P4K alpha inh)
O=C1Nc2ccccc2C1=Nc1ccc(S(=O)(=O)Nc2nccs2)cc1	FEN1 inhibitor 50µM, PI5P4K alpha inh -79
O=C(N/N=C1/C(=O)c2cccc3cccc1c23)c1ccc(Cl)cc1	BLM helicase inh 10µM, FEN1 inhibitor 79µM
OC[C@@H]1CCC[C@@H](n2cnc3c(=S)nc[nH]c32)O1	none (no result: KAT2A inh, RECQ1 inh, APE1 inh, BLM helicase inh, PI5P4K alpha inh)
COC(=O)Cc1c(C)c2cc3c(c(C)c2oc1=O)OCN(CCc1ccc(OC)cc1)C3	KAT2A inh 31.6µM (no result: RECQ1 inh, APE1 inh, PI5P4K alpha inh)
O=C(CCC1CCCCC1)Nc1ccccc1-c1ccccc1	KAT2A inh 3.2µM
Oc1c(Br)cc(Br)cc1/C=N/NC(=S)N[C@H]1CC2C=CC1C2 (stereo partly drawn)	PI5P4K alpha inh -89.3
CC[C@@H](C)[C@@H](N)C1=N[C@H](C(=O)N[C@@H](CC(C)C)C(=O)N[C@@H](CCC(=O)O)C(=O)N[C@@H](C(=O)N[C@@H]2CCCCNC(=O)[C@@H](CC(N)=O)NC(=O)[C@@H](CC(=O)O)NC(=O)[C@@H](Cc3cnc[nH]3)NC(=O)[C@@H](Cc3ccccc3)NC(=O)[C@@H]([C@H](C)CC)NC(=O)[C@@H](CCCN)NC2=O)[C@@H](C)CC)CS1	none (no result: KAT2A inh, RECQ1 inh, BLM helicase inh, FEN1 inhibitor, PI5P4K alpha inh)
CN(CC(=O)O)c1ccc(C=O)cc1	none (no result: KAT2A inh, RECQ1 inh, APE1 inh, BLM helicase inh, PI5P4K alpha inh)
N#C/C(=C/c1ccc(-c2ccc(S(N)(=O)=O)cc2)o1)c1nc2ccccc2s1	RECQ1 inh inconclusive, PI5P4K alpha inh -53
O=C(O)c1cc(C(=O)O)cc(-c2ccc(/C=c3/sc4nc5ccccc5n4c3=O)o2)c1	RECQ1 inh inconclusive, APE1 inh 28.2µM, FEN1 inhibitor 35.5µM
CC[C@H](C)[C@H](NC(=O)[C@H](C)NC(=O)[C@H](Cc1cnc[nH]1)NC(=O)[C@@H]1CCCN1C(=O)CNC(=O)[C@H](CC(C)C)NC(=O)[C@H](CC(C)C)NC(=O)[C@H](Cc1ccc(O)cc1)NC(=O)CNC(=O)[C@H](C)NC(=O)[C@H](CO)NC(=O)[C@H](CC(N)=O)NC(=O)[C@H](CC(C)C)NC(=O)[C@@H](NC(=O)[C@H](Cc1c[nH]c2ccccc12)NC(=O)CN)[C@@H](C)O)C(=O)N[C@@H](CC(=O)O)C(=O)N[C@@H](CC(N)=O)C(=O)N[C@@H](Cc1cnc[nH]1)C(=O)N[C@@H](CCCNC(=N)N)C(=O)N[C@@H](CO)C(=O)N[C@@H](Cc1ccccc1)C(=O)N[C@@H](CO)C(=O)N[C@@H](CC(=O)O)C(=O)N[C@@H](CCCCN)C(=O)N[C@@H](Cc1cnc[nH]1)C(=O)NCC(=O)N[C@@H](CC(C)C)C(=O)N[C@H](C(N)=O)[C@@H](C)O	none (no result: FEN1 inhibitor, PI5P4K alpha inh)
O=C1NC(=S)NC(=O)C1=Cc1ccccc1C(=O)O	PI5P4K alpha inh -73 (no result: KAT2A inh, RECQ1 inh, APE1 inh, BLM helicase inh)
CC(C)(C)N[S+](=O)([O-])c1cccc(-c2nnc(SCC(=O)Nc3ccc(C(=O)O)cc3)n2-c2ccccc2)c1	none (no result: KAT2A inh, RECQ1 inh, BLM helicase inh, FEN1 inhibitor, PI5P4K alpha inh)
COc1c(O)c(O)cc2c1oc1c3cc(C)ccc3oc(=O)c21	RECQ1 inh 8.9µM, APE1 inh inconclusive, BLM helicase inh inconclusive (no result: KAT2A inh, FEN1 inhibitor, PI5P4K alpha inh)
CC(C)(C)c1ccc(C(=O)CCCN2CCC(OC(c3ccccc3)c3ccccc3)CC2)cc1	none (no result: RECQ1 inh, APE1 inh, FEN1 inhibitor, PI5P4K alpha inh)
CCc1c(C)nc(Nc2nc(C)c3ccc(OC)cc3n2)[nH]c1=O	none (no result: PI5P4K alpha inh)
S=C(Nc1ccc(Cl)c(Cl)c1)NC1CCCCC1	none (no result: PI5P4K alpha inh)
O=C1OC2(c3ccccc31)c1cc(I)c(O)c(I)c1Oc1c2cc(I)c(O)c1I	KAT2A inh 8.9µM, RECQ1 inh 28µM, APE1 inh 27µM, BLM helicase inh 22µM (no result: FEN1 inhibitor, PI5P4K alpha inh)
Cc1cc(C)c(S(=O)(=O)Nc2cc(SCC(=O)O)c(O)c3ccccc23)cc1C	APE1 inh inconclusive, BLM helicase inh 16µM, PI5P4K alpha inh -60
COc1ccc(OC)c([C@@H]2Nc3ccc(C(=O)O)cc3[C@@H]3C=CC[C@@H]32)c1	none (no result: RECQ1 inh, APE1 inh, PI5P4K alpha inh)
Cc1cccc(NC(=O)COc2ccc(/C=C\c3[nH]c(=O)[nH]c(=O)c3[N+](=O)[O-])cc2)c1	RECQ1 inh inconclusive, BLM helicase inh inconclusive, FEN1 inhibitor 45µM, PI5P4K alpha inh -57
O=C1OC2(c3cc(I)c(O)c(I)c3Oc3c2cc(I)c(O)c3I)c2c(Cl)c(Cl)c(Cl)c(Cl)c21	KAT2A inh 3.2µM, RECQ1 inh 10µM, APE1 inh 13µM, BLM helicase inh 13µM (no result: FEN1 inhibitor, PI5P4K alpha inh)
O=C(Cc1cccc(F)c1)NO	none (no result: KAT2A inh, RECQ1 inh, APE1 inh, BLM helicase inh, PI5P4K alpha inh)
Cc1cc(=O)[nH]c(=O)n1Cc1ccccc1	PI5P4K alpha inh -84
